Measured values as given in article PMC4336329 (PLoS ONE, 2015).
Hit rate of the full screen: of about 310,000 compounds, about 14,000 (4.5%) showed an effect of 50% or more. The effect is printed as a negative number. The sample holds strong results, similar compounds and a random draw of the others, so the mix is not that of the screen.

Biological target: human ether-à-go-go-related gene (hERG) potassium channel (human, UniProt Q12809)
Assay: primary screen, population patch clamp on CHO cells stably expressing hERG; higher = less effect of the substance
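Further: peak tail current of the secondary pulse compared with the same well before compound.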

Chain of human ether-à-go-go-related gene (hERG) potassium channel (Q12809 whole entry, looked up): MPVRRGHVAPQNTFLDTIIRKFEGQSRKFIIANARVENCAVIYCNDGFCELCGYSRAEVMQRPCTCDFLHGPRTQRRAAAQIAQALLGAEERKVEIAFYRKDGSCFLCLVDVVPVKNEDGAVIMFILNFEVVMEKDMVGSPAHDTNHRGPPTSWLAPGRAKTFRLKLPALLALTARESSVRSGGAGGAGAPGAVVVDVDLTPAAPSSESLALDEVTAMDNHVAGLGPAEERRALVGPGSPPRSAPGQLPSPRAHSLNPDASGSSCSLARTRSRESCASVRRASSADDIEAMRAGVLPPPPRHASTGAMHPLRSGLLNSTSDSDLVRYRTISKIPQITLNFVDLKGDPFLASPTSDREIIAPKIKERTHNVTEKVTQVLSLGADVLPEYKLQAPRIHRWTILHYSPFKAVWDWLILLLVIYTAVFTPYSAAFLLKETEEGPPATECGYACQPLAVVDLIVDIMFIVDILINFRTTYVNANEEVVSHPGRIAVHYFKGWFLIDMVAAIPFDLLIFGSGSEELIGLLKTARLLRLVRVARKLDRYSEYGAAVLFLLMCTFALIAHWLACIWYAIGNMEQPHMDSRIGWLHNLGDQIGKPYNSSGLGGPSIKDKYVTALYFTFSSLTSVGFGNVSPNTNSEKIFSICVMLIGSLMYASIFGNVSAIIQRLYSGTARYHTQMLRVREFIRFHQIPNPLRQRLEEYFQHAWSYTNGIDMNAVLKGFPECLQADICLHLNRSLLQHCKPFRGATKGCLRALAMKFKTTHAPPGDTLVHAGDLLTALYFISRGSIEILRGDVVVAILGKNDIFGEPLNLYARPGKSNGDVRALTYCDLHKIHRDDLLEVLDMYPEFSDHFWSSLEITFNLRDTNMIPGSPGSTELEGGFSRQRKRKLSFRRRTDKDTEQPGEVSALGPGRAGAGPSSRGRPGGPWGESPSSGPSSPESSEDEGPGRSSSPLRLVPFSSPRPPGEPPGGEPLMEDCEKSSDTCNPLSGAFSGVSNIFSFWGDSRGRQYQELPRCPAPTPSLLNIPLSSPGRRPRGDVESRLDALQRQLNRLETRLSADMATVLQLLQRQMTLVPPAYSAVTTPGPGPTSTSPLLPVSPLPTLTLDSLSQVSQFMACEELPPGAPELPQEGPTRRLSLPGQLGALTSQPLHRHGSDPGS

SMILES | hERG current change (%, negative = inhibition) at 10uM [%]
CCOc1ccc(Nc2cc(=O)oc3ccccc23)cc1 | 7.78
CCN(CC(=O)NCc1ccc(F)cc1)Cc1nc2cc(Cl)ccc2c(=O)[nH]1 | -72.6
COc1cccc(-c2nn[nH]n2)c1O | 9.02
CCN1C2=NCCCN2c2ccccc21.Cl | 1.64
O=C(NCCc1ccccc1)C1CCN(S(=O)(=O)c2cccnc2)CC1 | 12.9
COc1ccc(NC(=O)CN2CCN(c3ccccc3)CC2)cc1 | 1.85
CCCN1CCN(c2nc(-c3cccs3)nc3ccccc23)CC1 | -68.6
COC(=O)C1C(O)=C(C=Nc2ccc3ccccc3c2)C(=O)CC1(C)C (centres unmarked) | -8.23
COC(=O)[C@@H]1C[C@@H]2CC[C@@H](O)C[C@@H]2N1Cc1ccc(N2CCN(C)CC2)cc1 | 9.87
CCC(=O)c1ccc(OCC(O)Cn2nc(C)c(Br)c2C)cc1 (centres unmarked) | -97.8
CN(C(=O)c1ccc(NC(=O)Cc2ccc(NC(=O)C3CCN(C(=O)CCc4ccccc4)CC3)cc2)cc1)C1CC1 | 9.51
O=C(Cn1nc(Cl)nc1Cl)c1ccc([N+](=O)[O-])cc1 | 1.69
Fc1ccc2nc3c(nc2c1)CCCC3 | 15.3
Cc1ccccc1OCC(O)CN1CCN(c2ccccn2)CC1.Cl (centres unmarked) | -48.8
COc1ccc(OC)c(S(=O)(=O)n2nnc3cc(Cl)ccc32)c1 | 4.31
CCOc1ncccc1C(=O)NNC(=O)c1ccc(NS(=O)(=O)c2cccs2)cc1 | 13
Cc1nc2cc(-c3cccc(F)c3)nn2c(C)c1CCC(=O)NC(C)c1ccc2c(c1)OCCO2 (centres unmarked) | -44.6
O=S(=O)(Nc1ccc2c(c1)nc1n2CCN(Cc2ccccc2)C1)c1ccc(F)cc1 | -50.4
O=C(NCCN1CCOCC1)c1ccc(NS(=O)(=O)c2cccc([N+](=O)[O-])c2)cc1 | 10.6
CN1/C(=C\C(=O)COC(=O)C2COc3ccccc3O2)C(C)(C)c2ccccc21 (centres unmarked) | 9.13
Cc1cccc(NC(=O)CCn2nc(C)cc2C)c1 | 9.02
O=C(NCCc1ccccc1)/C(=C\c1ccccc1)NC(=O)c1ccco1 | -21.4
CCCCNC(=O)Nc1nnc(-c2ccc(OCC)cc2)o1 | 10.1
Cl.O=C(O)CCNc1nc(-c2ccccc2)nc2ccccc12 | 2.17

SMILES | hERG current change (%, negative = inhibition) at 10uM [%]
COc1ccccc1OCc1cc(C(=O)NCc2ccc(N3CCCC3=O)cc2)no1 | 13.4
C=CCOc1c(CNc2ccc(S(N)(=O)=O)cc2)cccc1OC | 2.97
Cc1c(C(=O)Nc2cccc(Cl)c2)cn2c(nc3ccccc32)c1C#N | 6.75
O=C(CN1CCCC1)Nc1cc(C(F)(F)F)ccc1Cl | 2.22
COc1cccc(CNCC(O)COc2ccc(C(=O)c3ccccc3)cc2)c1 (centres unmarked) | -34.7
CCOC(=O)C1CCN(CCCSc2ccccc2)CC1.Cl | -62.4
Cc1ccc(-n2cc(CNCCCn3cccn3)c(-c3cccc(C)c3)n2)cc1 | -71.6
CN(C)CCO/N=C(\c1ccc(Br)cc1)c1cccnc1.O=C(O)C(=O)O | -63.5
C[C@@H]1CC=C[C@H]2[C@H]1C(=O)N(Cc1ccccc1)[C@H]2c1ccc(/C=C/c2ccccc2)cc1F | 4.34
Cc1ccc(S(=O)(=O)NCCC(=O)NC2CCCCC2C)cc1 (centres unmarked) | 3.4
C=CCNC(=O)c1oc2ccc(S(=O)(=O)N3CCC4(CC3)OCCO4)cc2c1C | 0.761
CCCCN(C)CCC(=O)Nc1ccc(C)cc1.Cl | -14.8
Cc1nonc1C(=O)N/N=C/c1ccc(O)c(O)c1 | -29.7
COc1ccc(N2CCc3c(C)nc4c(OC)cc(OC)cc4c32)cc1 | -75
CCOP(=O)(OCC)c1nc(-c2ccc(Br)cc2)oc1N1CCCCC1 | -65.3
CCC(=NC1CCN(Cc2ccccc2)CC1)c1c(O)[nH]c(=O)[nH]c1=O | -52.4
CCOc1cc(-c2nc3cc(C)ccn3c2NCC2CCCO2)ccc1O (centres unmarked) | -72.2
COc1ccccc1/C=C/CN1CCC(n2nccc2NC(=O)C2CC2)CC1 | -59.1
Cc1cccc(C(=O)NC(C)c2ccc(-n3ccnc3)cc2)c1C (centres unmarked) | -42.2
CCCCCCn1c(O)c(C=NCCN2CCOCC2)c(=O)[nH]c1=O | -7.56
O=c1oc(-c2ccc([N+](=O)[O-])cc2)nc2ccccc12 | 18.2
Cc1ccc(Cn2nnc3c(=O)[nH]c(C4CCN(S(=O)(=O)c5ccccc5F)CC4)nc32)cc1 | -19
Clc1ccc2nc(N3CCNCC3)nc(-c3ccccc3)c2c1 | -59.1
O=C(COc1ccc(Cl)cc1Cl)Nc1ccc(CN2CCOCC2)cc1 | 15.4

SMILES | hERG current change (%, negative = inhibition) at 10uM [%]
CN(C)C(=O)N1CCC(C(=O)NCc2ccc3c(c2)OCO3)CC1 | 5.54
CCN(Cc1ccc(C#CCCO)cc1)CC1CCCN(CCc2cccc(F)c2)C1 (centres unmarked) | -65.2
O=C(Nc1ccc(F)cc1F)c1sccc1SCc1cccc(C(F)(F)F)c1 | -4.52
COc1ccc(N(C(=O)c2ccncc2)S(=O)(=O)c2ccc(Cl)cc2)cc1 | -26.4
CCOc1ccc(N2C(=O)CC(N3CCN(C4CCc5ccccc5C4)CC3)C2=O)cc1 (centres unmarked) | -71.5
Cc1cccc(-c2cccc(NC(=O)C3CCCN(C(=O)c4ocnc4C)C3)c2)c1 (centres unmarked) | -53
CCOCC(=O)Nc1ccc2c(c1)OCCO2 | 19.6
COc1ccc(OC)c2c1C(=O)c1ccccc1C2=O | -5.81
COc1cccc(NC(=O)CCN2CCN(c3ccccc3F)CC2)c1 | -12
CC(NCc1cc(Br)ccc1OCC(N)=O)C12CC3CC(CC(C3)C1)C2.Cl (centres unmarked) | -55.8
Cc1c(N/C(=N/S(=O)(=O)c2ccc(F)cc2)c2ccccc2)c(=O)n(-c2ccccc2)n1C | 0.39
COC(=O)C1=C(C)NC(C)=C(C(=O)OC)C1c1ccccn1 | 5.81
Cc1nc2ccccc2c2oc(C(=O)NCCN3CCN(C)CC3)cc12 | 12.4
Cc1ccc(-c2cc(C(=O)NCCCN3CCOCC3)c3ccccc3n2)cc1C | 0.698
COc1cc(NC(=O)CN2CCN(c3ccccc3F)CC2)cc(OC)c1 | -10.2
COCCNC(=O)Cn1cnc2ccc(S(=O)(=O)N3CCC(C)CC3)cc2c1=O | -15.1
O=C(CSc1ccc2nnc(-c3ccncc3)n2n1)Nc1ccc2c(c1)OCCO2 | 10.9
CCCC1C(=O)Nc2ccccc2N1C(=O)c1cccc(C)c1 (centres unmarked) | 2.13
O=C(c1cc(-c2ccccc2Cl)nc2ccccc12)N1CCN(c2ccccc2O)CC1 | -22.6
Cc1ccc(NC(=S)NCCN2CCOCC2)cc1C | -5.31
CCN(CC)CCNC(=S)Nc1ccc2nc(N3CCN(C)CC3)cc(C)c2c1 | -1.04
COCCn1c(SCC(=O)Nc2cccnc2Cl)nc2ccccc2c1=O | 4.53
C=CCn1cc(CN2CCC(C(=O)Nc3cccc(-c4cccc(Cl)c4)c3)CC2)c(C)n1 | -71.5
CN1CCN(Cc2nc3ccccc3c(=O)n2Cc2nc(-c3ccccc3F)cs2)CC1 | -71

SMILES | hERG current change (%, negative = inhibition) at 10uM [%]
CCCCc1c(O)c2ccccc2[nH]c1=O | 0.685
Cc1ccc(NC(=O)COC(=O)Cc2c[nH]c3ccccc23)cc1C | -7.15
O=C(C1CCCO1)N1CCc2ccccc21 (centres unmarked) | 17.1
Cc1ccc(C(=O)NCCN2CCCC2)cc1.Cl | -5.44
CC1CCCN(c2ncnc3c2cnn3-c2ccccc2)C1 (centres unmarked) | -1.2
CSc1ccc(CNCC2CCCO2)cc1.Cl (centres unmarked) | 2.99
CCOc1ccccc1CNCCc1ccc2c(c1)OCO2.Cl | -32.8
CCOCCCn1c(=N)c(S(=O)(=O)c2ccc(C)cc2)cc2c(=O)n3cc(C)ccc3nc21 | 11.6
CCN(CC)S(=O)(=O)c1ccc(N2CCOCC2)c(NC(=O)c2ccc(NC(C)=O)cc2)c1 | -0.15
c1ccc(Nc2nc(N3CCNCC3)nc(N3CCOCC3)n2)cc1 | -43
CCOc1cc2c(cc1OCC)-n1cccc1C(c1ccc(OC)cc1)NC2.Cl (centres unmarked) | -48.1
COCCNC(=O)c1c(NC(=O)c2ccco2)n(Cc2ccccc2)c2nc3ccccc3nc12 | -16.9
CCOC(=O)CCSCC(=O)Nc1cc(C)on1 | -3.91
CC(C)NC(=O)CCCc1cn(C)c2ccccc12 | 18.1
COc1ccc(S(=O)(=O)N(C)C)cc1NC(=O)COC(=O)c1nc2nccc(C)n2n1 | 9.68
O=C(C1=C(O)C(=O)N(CC2CCCO2)C1c1ccc(Cl)cc1Cl)c1ccco1 (centres unmarked) | 18.5
CN(C(=O)COC(=O)c1ccc2c(c1)OCO2)C1CCS(=O)(=O)C1 (centres unmarked) | 9.31
N#Cc1nc(-c2ccc(F)cc2)oc1N1CCN(C(=O)c2ccco2)CC1 | -75.2
CC(C)Oc1ccc(CNCCC2(C(C)C)CCOC(C)(C)C2)cc1 (centres unmarked) | -45.4
CS(=O)(=O)c1cccc(C(=O)Nc2cccc(-c3nc4ccccc4[nH]3)c2)c1 | -56.7
CN1CCN(c2ccc(Cl)cc2NC(=O)CC2OC(=O)c3ccccc32)CC1 (centres unmarked) | -74.5
CC(C)c1nc2ccc(NC(=O)C34CC5CC(CC(C5)C3)C4)cc2[nH]1 | 4.9
Cc1cc(C)c(CSc2ncc(-c3ccc([N+](=O)[O-])cc3)[nH]2)c(C)c1 | -10.2
